Hit rate of the full screen: of about 5,500 compounds, about 2,000 (36%) were called active. Inconclusive results (about 18%) are left out. Rule as the data show it: active = normalized growth mostly below about 0.91 (no sharp cut-off); inconclusive = no clear call, values can overlap the other calls; inactive = mostly above about 0.92. This is one part of the list.
Experiment: chemical genetic growth profiling, strain panel (AID 1159580);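 also: tested at 20 µM; growth read once vehicle control cultures reached saturation at 30 °C; 1 = growth at the plate median or of vehicle wells; lower values mean less growth of the strain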
Details: growth OD

Measured: normalized growth

CC12CCC3C(CCC4=C(O)C(=O)CCC43C)C1CCC2=O (centres undefined)
inactive: S. cerevisiae deletion strains, locus YAL013W, strain DEP1, active compounds read low 1 | S. cerevisiae deletion strains, locus YAL040C, strain CLN3, active compounds read low 0.99 | S. cerevisiae deletion strains, locus YCL061C, strain MRC1 (second series), active compounds read low 0.998 | S. cerevisiae deletion strains, locus YDR363W, strain ESC2, active compounds read low 0.984 | S. cerevisiae deletion strains, locus YER002W, strain NOP16, active compounds read low 0.995 | S. cerevisiae deletion strains, locus YMR263W, strain SAP30, active compounds read low 1 | S. cerevisiae deletion strains, locus YNL175C, strain NOP13, active compounds read low 1.02 | S. cerevisiae deletion strains, locus YNL197C, strain WHI3, active compounds read low 0.992 | S. cerevisiae deletion strains, locus YNL224C, strain SQS1, active compounds read low 0.969 | S. cerevisiae deletion strains, locus YOR083W, strain WHI5 (second series), active compounds read low 0.986 | S. cerevisiae deletion strains, locus YPL241C, strain CIN2, active compounds read low 1.01

C[C@]12CCC3C(CC[C@H]4C[C@@H](Cl)CC[C@]34C)C1CCC2=O (some centres undefined)
inactive: S. cerevisiae deletion strains, locus YBR021W, strain FUR4, active compounds read low 0.947 | S. cerevisiae deletion strains, locus YBR229C, strain ROT2, active compounds read low 1.03 | S. cerevisiae deletion strains, locus YCL029C, strain bik1, active compounds read low 0.968 | S. cerevisiae deletion strains, locus YDL035C, strain GPR1, active compounds read low 0.921 | S. cerevisiae deletion strains, locus YDL074C, strain BRE1, active compounds read low 0.87 | S. cerevisiae deletion strains, locus YDL101C, strain DUN1, active compounds read low 0.997 | S. cerevisiae deletion strains, locus YDL134C, strain PPH21, active compounds read low 0.977 | S. cerevisiae deletion strains, locus YDL185W, strain tfp1, active compounds read low 1.02 | S. cerevisiae deletion strains, locus YDL192W, strain arf1, active compounds read low 0.956 | S. cerevisiae deletion strains, locus YDR101C, strain arx1, active compounds read low 1.01 | S. cerevisiae deletion strains, locus YDR150W, strain NUM1, active compounds read low 1.01 | S. cerevisiae deletion strains, locus YDR162C, strain NBP2, active compounds read low 0.885 | S. cerevisiae deletion strains, locus YDR318W, strain mcm21, active compounds read low 0.981 | S. cerevisiae deletion strains, locus YDR388W, active compounds read low 1.02 | S. cerevisiae deletion strains, locus YDR502C, strain sam2, active compounds read low 0.988 | S. cerevisiae deletion strains, locus YER110C, active compounds read low 1.02 | S. cerevisiae deletion strains, locus YER155C, strain BEM2, active compounds read low 1.02 | S. cerevisiae deletion strains, locus YER167W, strain BCK2, active compounds read low 0.983 | S. cerevisiae deletion strains, locus YGL078C, strain dbp3, active compounds read low 0.99 | S. cerevisiae deletion strains, locus YGL086W, strain mad1, active compounds read low 0.959 | S. cerevisiae deletion strains, locus YGL248W, strain PDE1, active compounds read low 0.972 | S. cerevisiae deletion strains, locus YGR078C, strain PAC10, active compounds read low 0.951 | S. cerevisiae deletion strains, locus YGR135W, strain pre9, active compounds read low 0.997 | S. cerevisiae deletion strains, locus YGR252W, strain gcn5, active compounds read low 0.993 | S. cerevisiae deletion strains, locus YHR030C, strain SLT2, active compounds read low 1.02 | S. cerevisiae deletion strains, locus YHR079C, strain IRE1 (second series), active compounds read low 1.02 | S. cerevisiae deletion strains, locus YHR094C, strain hxt1, active compounds read low 1.02 | S. cerevisiae deletion strains, locus YHR129C, strain ARP1, active compounds read low 0.987 | S. cerevisiae deletion strains, locus YHR200W, strain rpn10, active compounds read low 0.951 | S. cerevisiae deletion strains, locus YIL066C, strain RNR3, active compounds read low 0.957 | S. cerevisiae deletion strains, locus YIL073C, strain SPO22, active compounds read low 1.05 | S. cerevisiae deletion strains, locus YIL125W, strain kgd1, active compounds read low 1 | S. cerevisiae deletion strains, locus YIR030C, strain dcg1, active compounds read low 1.02 | S. cerevisiae deletion strains, locus YJL095W, strain BCK1, active compounds read low 0.952 | S. cerevisiae deletion strains, locus YJL134W, strain LCB3, active compounds read low 1.02 | S. cerevisiae deletion strains, locus YJL168C, strain set2, active compounds read low 1.04 | S. cerevisiae deletion strains, locus YJL187C, strain SWE1 (second series), active compounds read low 0.993 | S. cerevisiae deletion strains, locus YJR043C, strain POL32, active compounds read low 0.925 | S. cerevisiae deletion strains, locus YKL009W, strain mrt4, active compounds read low 1.02 | S. cerevisiae deletion strains, locus YKL068W, active compounds read low 1.01 | S. cerevisiae deletion strains, locus YKL085W, strain MDH1 (second series), active compounds read low 0.998 | S. cerevisiae deletion strains, locus YKL085W, strain MDH1, active compounds read low 0.998 | S. cerevisiae deletion strains, locus YKR001C, strain vps1, active compounds read low 0.937 | S. cerevisiae deletion strains, locus YLR039C, strain RIC1, active compounds read low 0.769 | S. cerevisiae deletion strains, locus YLR058C, strain SHM2, active compounds read low 0.984 | S. cerevisiae deletion strains, locus YLR102C, strain apc9, active compounds read low 1.01 | S. cerevisiae deletion strains, locus YLR268W, strain sec22, active compounds read low 0.982 | S. cerevisiae deletion strains, locus YLR330W, strain CHS5, active compounds read low 0.987 | S. cerevisiae deletion strains, locus YLR371W, strain rom2, active compounds read low 0.99 | S. cerevisiae deletion strains, locus YLR418C, strain cdc73, active compounds read low 0.849 | S. cerevisiae deletion strains, locus YML016C, strain PPZ1, active compounds read low 1.01 | S. cerevisiae deletion strains, locus YML032C, strain rad52, active compounds read low 0.993 | S. cerevisiae deletion strains, locus YML124C, strain tub3, active compounds read low 1.02 | S. cerevisiae deletion strains, locus YMR078C, strain ctf18, active compounds read low 1.03 | S. cerevisiae deletion strains, locus YMR223W, strain ubp8, active compounds read low 0.999 | S. cerevisiae deletion strains, locus YMR307W, strain GAS1, active compounds read low 1.06 | S. cerevisiae deletion strains, locus YNL067W, strain RPL9B, active compounds read low 0.986 | S. cerevisiae deletion strains, locus YNL233W, strain BNI4, active compounds read low 0.969 | S. cerevisiae deletion strains, locus YNL250W, strain rad50, active compounds read low 1.03 | S. cerevisiae deletion strains, locus YNL271C, strain bni1, active compounds read low 1.01 | S. cerevisiae deletion strains, locus YNL298W, strain CLA4, active compounds read low 0.967 | S. cerevisiae deletion strains, locus YNR052C, strain pop2, active compounds read low 0.976 | S. cerevisiae deletion strains, locus YOL006C, strain TOP1, active compounds read low 0.863 | S. cerevisiae deletion strains, locus YOL012C, strain htz1 0.88 | S. cerevisiae deletion strains, locus YOL147C, strain pex11, active compounds read low 0.972 | S. cerevisiae deletion strains, locus YOR061W, strain CKA2, active compounds read low 1.02 | S. cerevisiae deletion strains, locus YOR069W, strain VPS5, active compounds read low 1.01 | S. cerevisiae deletion strains, locus YOR136W, strain idh2, active compounds read low 1 | S. cerevisiae deletion strains, locus YOR144C, strain elg1, active compounds read low 1.01 | S. cerevisiae deletion strains, locus YOR316C, strain cot1, active compounds read low 1.02 | S. cerevisiae deletion strains, locus YPR119W, strain clb2, active compounds read low 1.03 | S. cerevisiae deletion strains, locus YPR141C, strain kar3, active compounds read low 1.03 | S. cerevisiae deletion strains, locus YPR163C, strain tif3, active compounds read low 0.969 | S. cerevisiae deletion strains, locus YPR167C, strain met16, active compounds read low 0.996 | S. cerevisiae deletion strains, strain wtn01, active compounds read low 0.967 | S. cerevisiae strains, strain wild type, active compounds read low 0.909
active: S. cerevisiae deletion strains, locus YNL307C, strain MCK1, active compounds read low 0.888 | S. cerevisiae deletion strains, locus YOR184W, strain ser1, active compounds read low 0.733

From PubChem BioAssay AID1159580 (chemical genetic matrix, 2015)
